# Compounds with a hit are over-represented: about 7.3% of the library has one in this group of screens.
# Vaccinia Venus = qHTS for Stage-Specific Inhibitors of Vaccinia Orthopoxvirus: Venus Reporter Primary qHTS. Potency, µM (series often up to 36.5 µM), for the others: at the top dose activity change, negative = inhibition, actives largely listed as inhibitors. Vaccinia virus Venus reporter expression, fluorescence. AID 720580, 2013. 330,000 compounds, 0.46% hits; calls by dose curve; tested in A549 cells; further: potency means the concentration at half of the fitted maximal effect; nearly all actives have a fitted effect of over 30% in size
# FMDV inh = High Throughput Screening for Foot and Mouth Disease Virus Antivirals; Potency, µM (top dose mostly 57.9 µM), inactives show at the highest dose activity change, negative = inhibition, hits mostly inhibitors; FMDV antiviral cell-based qHTS; 410,000 compounds, 1.2% hits; AID 1159524, 2015; calls by dose curve; tested in HEK293T cells; further: read-out not given here; potency means the concentration at half of the fitted maximal effect; nearly all actives have a fitted effect of over 45% in size
# HCV inhibitor = qHTS Assay for Inhibitors of Hepatitis C Virus (HCV) | Huh7.5.1 HCVcc-Cre infection, luciferase reporter, 44 h | Potency, µM (highest dose often 41.8 µM), without a hit: top-dose activity change, negative = inhibition, usual class: inhibitors | 340,000 compounds, 3.4% hits | AID 651820, 2012; active means well fitted inhibition curve with a large enough effect; inconclusive means small, poorly fitted or top-dose-only effect, or another doubt; inactive means no such curve, though single readings can be large or run the other way; further: potency means the concentration at half of the fitted maximal effect
#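 Cells seeded at 1,000/well and cultured 4 h, then compounds added followed by HCVcc-Cre virus (~0.5 moi). After 44 h further culture, luciferase substrate was added, plates held 15 min at room temperature, and luminescence read for 15 sec.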
# VACV mCherry inh = qHTS for Stage-Specific Inhibitors of Vaccinia Orthopoxvirus: mCherry Reporter Primary qHTS | Vaccinia virus mCherry reporter infection, fluorescence | Potency, µM (highest dose often 36.5 µM), for inactives: at the top dose activity change, negative = inhibition, usual class: inhibitors | 310,000 compounds, 0.63% hits | AID 720579, 2013; calls by dose curve; tested in A549 cells; further: potency means the concentration at half of the fitted maximal effect; nearly all actives have a fitted effect of over 35% in size
# HCMV inh = qHTS Assay for inhibitors of the human cytomegalovirus (HCMV). HFF cells, HCMV-luciferase reporter, 72 h; stronger effect = lower value. activity change, negative = inhibition, % at 57.5 µM. 410,000 compounds, 4.5% hits; in the data active means activity change below about -60%; inconclusive means no clear call, values can overlap the other calls; inactive means above about -39%
#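 Compounds were evaluated in HFFs infected with an HCMV luciferase reporter virus (MOI 1 PFU/cell). Luciferase in lysates collected 72 h post infection served as the replication measure.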
# * marks the source's active call; other numbers are inactive results; i = inactive; ? = inconclusive; / = not tested or not shown; + = active, no number; [ ] = remark or other dose. On the % scale 0 is the no-effect control and ±100 the full control effect.
SMILES,Vaccinia Venus,FMDV inh,HCV inhibitor,VACV mCherry inh,HCMV inh
Cn1cccc1/C=C1/C(=O)NC(=S)N(Cc2ccc(F)cc2)C1=O,3%,28µM*,?,16%,?
COc1ccc(-c2ccc3c(c2)[C@@H]2C[C@H](N(C)C(=O)Nc4ccccc4)[C@H]([C@H](C)O)C(=O)N2CC3)cc1,?,-23%,2µM*,?,-5
O=[N+]([O-])c1ccc(O)c(-c2ccnc3cc(-c4ccccc4)nn23)c1,?,?,/,?,-78*
CCCOc1cccc(C(=O)N2CCCCC2CCN2CCCCC2)c1 (configuration not stated),-11%,-4%,/,-12%,?
Cc1ccc(S(=O)(=O)N(C)c2ccc(C(=O)Nc3cccc(C)n3)cc2)cc1,-18%,25µM*,?,-17%,-77*
CCOCCCNC(=O)c1ccc(-n2c(-c3ccccc3)cc3c2CCCC3)cc1,-20%,-6%,/,-11%,-66*
COc1ccccc1C1C=C(c2ccc(F)cc2)Nc2nc(-c3ccc(Cl)cc3)nn21 (configuration not stated),-16%,?,/,-6%,-24
CCOC(=O)c1c(NC(=O)COC(=O)c2nc(Cl)ccc2Cl)sc2c1CCC2,-6%,-9%,-2%,-12%,-61*
CCCCOc1ccc(Cl)cc1CSc1n[nH]c(C)n1,-16%,?,-20%,i,-2
COc1cc(C)ccc1Oc1ccc2c(-c3ccccc3)noc2n1,/,/,/,/,-20
COc1ccccc1N1CCN(c2cc(N3CCCC3)nc(C)n2)CC1,-26%,11%,?,?,-103*
NNC(=O)Cn1c2ccccc2c2ccccc21,-14%,-4%,2%,?,2
CC(=O)c1ccc(N2CCN(S(=O)(=O)c3cc(-c4noc(C)n4)ccc3C)CC2)cc1,-17%,?,/,-18%,5
Cc1cc(C)c2[nH]c(=O)c(CN(CC3CCCO3)C(=S)Nc3ccccc3)cc2c1 (configuration not stated),-6%,-8%,0%,-10%,-10
O=S(=O)(c1ccc(-c2csc(=Nc3ccc(F)cc3)n2CCCCCCO)cc1)N1CCCC1,-28%,25µM*,/,?,-101*
CCOC(=O)CSc1nc2ccc(Nc3nc(N4CCOCC4)nc(N4CCOCC4)n3)cc2s1,/,2%,7%,/,27
COc1ccc(-c2csc(NC(=O)C3CSC4(C)CCC(=O)N34)n2)cc1OC (configuration not stated),-18%,-1%,?,-16%,?
CCOC(=O)C1=C(COC(=O)c2ccc(OC)c(S(=O)(=O)N3CCOCC3)c2)NC(=O)NC1C (configuration not stated),/,-8%,-17%,/,-1
CCCC(=O)Nc1ccc2c(c1)nc(CCN1CCCCC1)n2C,10%,-2%,-3%,-7%,7
CCCN1CCC(N2CCN(c3cccc(C(F)(F)F)c3)CC2)CC1,/,-27%,11µM*,/,-22
COc1cc(Nc2nc3ccccc3nc2NS(=O)(=O)c2ccc([N+](=O)[O-])cc2)cc(OC)c1OC,-20%,-33%,22µM*,?,-74*
Cc1onc(-c2ccccc2)c1C(=O)NC(=S)NNC(=O)c1ccccc1O,?,?,?,?,-70*
O=C(COc1cccnc1[N+](=O)[O-])Nc1cccc2ccccc12,-16%,-19%,10%,-5%,/
COc1ccc(CN(C)C(=O)C2CCN(C(=O)Nc3ccccc3)CC2)cc1OC,/,-12%,-9%,/,13
CCCn1cc(C(=O)OCC)c(=O)c2cc(F)c(F)cc21,-23%,-6%,-8%,-3%,18
SMILES,Vaccinia Venus,FMDV inh,HCV inhibitor,VACV mCherry inh,HCMV inh
O=C(CN1C(=O)c2cccnc2Sc2ccccc21)Nc1cc(F)ccc1F,-6%,1%,/,-5%,16
CCN(c1ccccc1)S(=O)(=O)c1ccc(C(=O)Nc2nnc(C3CC3)o2)cc1,-28%,-17%,?,-28%,-69*
O=C(CSc1n[nH]c(-c2ccccn2)n1)Nc1cccc(Cl)c1,-23%,-20%,10µM*,?,-98*
CC1C(=O)N(Cc2cccc(F)c2)c2ccccc2N1C(=O)c1ccccc1 (configuration not stated),-14%,18µM*,?,-27%,?
COc1cc2c(c(OC)c1OC)-c1ccc(O)cc1[C@@H](NC(C)=O)CC2,?,7%,-10%,-12%,-78*
O=C(CSCC(=O)N1CCCCC1)Nc1nc(-c2ccc(Cl)s2)cs1,?,0%,-14%,?,46
Cc1nc2c(sc3nc(N4CCOCC4)c4c(c32)CC(C)(C)OC4)c(-c2ccc(Cl)cc2)c1C(=O)O,/,-23%,13µM*,/,-26

# Screening data (PubChem BioAssay)
